Bioassay records (PubChem)
RORg inh: blocks mouse ROR gamma transcriptional activity; Drosophila S2 Gal4-RORgamma UAS-luciferase reporter, 20 h; Potency, µM (titrated, usually from 53.6 µM), for the others: top-dose activity change, negative = inhibition, actives largely listed as inhibitors; 310,000 compounds, 5.4% hits; also: nearly all actives have a fitted effect of over 60% in size
Target sequence (P51450 whole entry, looked up, the tested form may be a part): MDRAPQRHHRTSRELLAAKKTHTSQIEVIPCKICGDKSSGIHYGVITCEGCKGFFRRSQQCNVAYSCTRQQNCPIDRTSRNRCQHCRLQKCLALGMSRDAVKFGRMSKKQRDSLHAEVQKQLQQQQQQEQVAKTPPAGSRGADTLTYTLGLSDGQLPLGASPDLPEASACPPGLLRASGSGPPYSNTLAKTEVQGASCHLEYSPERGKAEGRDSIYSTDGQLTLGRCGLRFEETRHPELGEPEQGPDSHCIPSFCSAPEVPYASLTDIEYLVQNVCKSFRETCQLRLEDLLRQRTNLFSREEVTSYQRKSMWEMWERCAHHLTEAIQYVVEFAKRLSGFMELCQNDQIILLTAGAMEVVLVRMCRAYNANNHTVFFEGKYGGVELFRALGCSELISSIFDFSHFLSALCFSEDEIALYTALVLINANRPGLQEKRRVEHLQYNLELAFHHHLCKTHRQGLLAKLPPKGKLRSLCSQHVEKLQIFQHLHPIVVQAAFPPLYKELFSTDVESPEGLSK
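ROR gamma transcriptional activity was tracked as Gal4-UAS luciferase output in stably transfected Drosophila Schneider cells, with compound added 1 hr before 700 uM copper sulfate induction and a 20 hr ambient-temperature incubation.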
VP16 counter: counter-screen for ROR gamma inhibitors: Gal4-VP16 reporter; Drosophila S2 Gal4-VP16 UAS-luciferase, luminescence, 20 h; Potency, µM (highest dose often 53.6 µM), inactives show top-dose activity, negative = inhibition, actives largely listed as inhibitors; 310,000 compounds, 3.5% hits;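 also: Gal4-VP16 expression switched on by copper sulfate through the metallothionein promoter; nearly all actives have a fitted effect of over 50% in size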
B2AR arrestin: recruits beta-arrestin to the human beta2-adrenergic receptor | 330,000 compounds, 0.02% hits | P07550 | Potency, µM (doses to about 46.1 µM), for the others: at the highest dose activation, usual class: activators | beta-arrestin recruitment to beta2AR, cell-based reporter;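 also: 0% = DMSO controls and full agonism = EC100 isoproterenol or metaproterenol; nearly all actives have a fitted effect of over 65% in size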
NPSR antag: neuropeptide S receptor (human) antagonism, cAMP | 220,000 compounds, 1% hits | CHO-NPSR cells, cAMP TR-FRET, antagonist mode | Potency, µM (highest dose often 38.3 µM), for the others: at the highest dose activity change, negative = inhibition, hits mostly inhibitors | Q6W5P4; also: nearly all actives have a fitted effect of over 50% in size
Numbers without * were called inactive; u = inconclusive; x = no result shown; ! = a repeat was not active; [ ] = remark or other dose. Most compounds without a hit are left out; they make up all but 5.7% or so of the library. Calls follow the shape of the dose curve; as a rule, active = well fitted curve in the direction sought with a large enough effect; inconclusive = small, poorly fitted or top-dose-only effect, or another doubt; inactive = no such curve, though single readings can be large; an effect the other way counts as inactive or inconclusive. Unless noted, % is scaled to controls: 0 for no effect and ±100 for the full control effect; potency is read from the fitted curve at half-maximal effect.

SMILES | RORg inh | VP16 counter | B2AR arrestin | NPSR antag
Cc1ccc(NC(=O)C(NS(=O)(=O)c2cccc3nsnc23)C(C)C)nc1 (centres undefined) | 20.8% | -11.1% | -0.9% | -6.5%[46.1 µM]
O=[N+]([O-])c1cc(S(=O)(=O)C(F)(F)F)ccc1Sc1nc2ccccc2[nH]1 | u | u | -0.3% | u
C/C(=N\NC(=S)Nc1c(C)cccc1C)c1ccc(O)cc1 | 8.91µM* | u | 3.2% | -20.2%
Cc1cc(-c2n[nH]c(=S)o2)c(C)n1-c1ccccc1 | 12.6µM* | u | 8.9% | -19.3%[46.1 µM]
COc1ccc(N2C3=C(CC4=C2CC(C)(C)CC4=O)C(=O)CC(C)(C)C3)cc1 | 5.4% | -1.3% | 0.2% | 2µM*
COc1cc(/C=N/NC(=O)c2cccc3ccccc23)cc(OC)c1OC | 27.8% | u | 0.3% | x
C=CCOC(=O)CSCC(NC(=O)OC(C)(C)C)C(=O)OCC (centres undefined) | 8.91µM* | 11.2µM* | -0.4% | -2.8%[46.1 µM]
CN(C)c1ncc2nc(-c3cccc(C#N)c3)c(=O)n(C[C@H]3CCCO3)c2n1 | -15.4% | 5.6% | x | x
Cc1ccc(NC(C)C(=O)N/N=C/c2c[nH]c3ccccc23)cc1 (centres undefined) | -4.6% | -0.7% | -0.6% | 5.6%
O=C(c1cc(-c2ccc3c(c2)OCO3)on1)N1CCOCC1 | 10µM* | 7.94µM* | -0.3% | 14.2%[46.1 µM]
S=C(Nc1ccc(Oc2ccccc2)cc1)N1CCN(c2ccccn2)CC1 | 11.2µM* | u | -0.8% | -1.7%
N/C(=N/O)c1nc(N2CCCCC2)nc(N2CCCCC2)n1 | 8.91µM* | u | -0.3% | -16.2%[46.1 µM]
O=S(=O)(Nc1ccc(S(=O)(=O)N2CCCC2)cc1)c1ccccc1Br | x | x | 0.1% | x
CCOC(=O)c1sc(Nc2ccccc2Cl)nc1C | -8.4% | 4.4% | -0.5% | -20.0%
CCC(NC(=S)NC1CCCCC1)c1ccccc1 (centres undefined) | 3.16µM* | 7.08µM* | -0.2% | x
Cc1ccccc1NC(=S)C1=C(O)c2sccc2N(C)S1(=O)=O | u | u | -0.1% | 1.4%[46.1 µM]
Cc1cc(-c2n[nH]c(=S)n2Cc2ccco2)nn1C | u | -26.3% | -1.1% | 10.7%
CC(=O)NNC(=S)NC(=O)c1ccc(C)cc1 | 22.4% | -3.6% | 0.1% | 13.6%
Cc1cc(C)cc(NC(=S)NCCCO)c1 | -40.4% | -2.5% | -1.0% | 6.6%
Cc1ccc2nc(-c3ccccc3)c(CN3CCOCC3)n2c1 | 4.0% | u | 0.2% | -17.8%
Cc1c(Cl)cccc1NC(=S)NCc1cccn1C | 4.47µM* | 17.8µM* | -1.3% | -4.6%
COc1ccc(-n2c(-c3ccc(Cl)cc3Cl)n[nH]c2=S)c(OC)c1 | 3.98µM* | 6.31µM* | 9.7% | x
C/C(=N\NC(=O)c1ccco1)c1cc2ccccc2o1 | 0.4% | -9.4% | -0.5% | -2.2%
Cc1cc(C)nc(N/N=C/c2cccc(Cl)c2)n1 | 11.2µM* | 5.8% | 0.0% | 16.6%
Cc1scc(C(=O)NNC(=S)NCC2CCCO2)c1-c1ccccc1 (centres undefined) | 7.94µM* | -7.2% | 0.5% | 13.0%
SMILES | RORg inh | VP16 counter | B2AR arrestin | NPSR antag
Cc1cccc(NC(=S)NNC(=O)CCn2nc(C)c([N+](=O)[O-])c2C)c1 | 1.78µM* | 0.5% | -1.1% | 0.8%
COc1ccc(Cl)cc1NC(=S)NCc1cccs1 | 10µM* | u | -0.5% | -11.3%
COc1ccc(OC)c(N/C=C/C(=O)c2ccccc2)c1 | 4.47µM* | 5.01µM* | -0.3% | x
CNC(=S)N/N=C/c1ccc(OCC(=O)Nc2c(C)cc(C)cc2C)c(OC)c1 | 14.1µM* | 12.6µM* | 1.8% | 7.6%
O=C(COc1ccc(F)cc1)Nc1nccs1 | 10µM* | -8.8% | -0.1% | -2.0%[46.1 µM]
S=C(NCC1CCCCC1)Nc1cccnc1 | -39.8% | 15.6% | -0.8% | 17.2%
CCOC(=O)N1CCN(/[N+]([O-])=N/Oc2ccc([N+](=O)[O-])cc2[N+](=O)[O-])CC1 | 8.91µM* | 7.08µM*! | x | x
COc1cccc(-c2cc3c(=O)n(-c4ccccc4)c(=S)[nH]c3s2)c1 | 0.891µM* | 2.51µM* | -0.8% | -1.9%[46.1 µM]
NS(=O)(=O)c1ccc(NS(=O)(=O)c2ccc(NC(=S)Nc3ccccc3)cc2)cc1 | -26.0% | 4.7% | -0.5% | 16.0%
COc1ccc(-c2c(C)[nH]n3c(=O)c(Cc4ccccc4)c(C)nc23)cc1OC | 3.55µM* | u | 3.1% | -21.7%
O=C(N/N=C/c1ccc([N+](=O)[O-])s1)c1ccccc1Br | 1.78µM* | 6.31µM* | -1.2% | 1.7%[46.1 µM]
O=C(c1ccco1)N1CCN(C2CC(=O)N(c3ccc(F)c(Cl)c3)C2=O)CC1 (centres undefined) | 0.8% | -16.4% | 0.2% | x
NS(=O)(=O)c1cc2c(cc1Cl)NC(c1ccccc1OCC(=O)O)NS2(=O)=O (centres undefined) | -3.5% | -6.2% | -0.6% | x
Nc1nc2c(ncn2C2OC(COC(=O)c3ccccc3)C(OC(=O)c3ccccc3)C2OC(=O)c2ccccc2)c(=O)[nH]1 (centres undefined) | -10.1% | -12.6% | x | x
Cc1ccc(F)c(C2C3C=CCCC3(C)C(=O)N2Cc2ccccc2)c1 (centres undefined) | u | 31.6µM* | x | x
CCc1cc2c(Sc3nc4ccccc4s3)ncnc2s1 | 8.91µM* | u | 0.1% | -12.8%[46.1 µM]
Cc1ccccc1C(=O)Nc1nnc(-c2ccncc2)o1 | 2.82µM* | 5.01µM* | 0.4% | 7.1%
COc1ccco1 | 3.9% | 3.6% | x | x
O=C(CN1CCCc2ccccc21)N/N=C/c1ccccc1 | -4.0% | u | 2.9% | -15.7%
O=S(=O)(NNc1ncc(C(F)(F)F)cc1Cl)c1ccc(F)cc1F | x | x | -0.2% | x
Oc1ccc(Cl)c2cccnc12 | 1.78µM* | 3.16µM*! | x | x
CCOC(=O)N1CCN(C(=O)c2cc3c(s2)-c2c(C)cccc2OC3)CC1 | -2.8% | -3.7% | 0.4% | x
CC1CCN(C(=O)/C(=C\c2ccco2)NC(=O)c2ccccc2)CC1 | 35.6% | -2.0% | -0.8% | x
CC(=O)C(/C=N/c1cc(-c2ccc(C)cc2)nn1-c1ccccc1)=C(\C)O | u | 22.4µM* | -2.3% | 0.9%
O=[N+]([O-])c1ccc(O)c(/C=N/Nc2ccccn2)c1 | 10µM* | 11.2µM* | 0.3% | -7.7%
SMILES | RORg inh | VP16 counter | B2AR arrestin | NPSR antag
COc1ccccc1Nc1nccc(N(C)C)c1C#N | 3.5% | -12.8% | -1.4% | -25.8%
Cc1cccn2c(=O)c(C=O)c(Cl)nc12 | 14.1µM* | u | -0.1% | u
CC(C)c1ccc(/C=C/C(=O)NC2CCCCC2)cc1 | u | -15.5% | -0.1% | -36.7%
Cc1ccc(NC(=S)NNC(=O)Cn2nc(C(F)F)cc2C(F)F)cc1 | 2.24µM* | -24.6% | 3.7% | 5.6%
Cc1ccccc1C | -12.4% | -16.7% | x | x
COC(=O)C1[C@@H](OC)C(OC(=O)COc2ccc(OC)cc2)C[C@@H]2CN3CCc4c([nH]c5cc(OC)ccc45)[C@H]3C[C@H]12 (some centres undefined) | 11.5% | -7.3% | x | x
COc1ccc(S(=O)(=O)N2CCC(C(=O)NCc3cccnc3)CC2)cc1Cl | -12.3% | -7.6% | -0.1% | x
Cc1nn(CCC(=O)NNC(=S)Nc2ccc(Cl)cc2)c(C)c1[N+](=O)[O-] | u | -5.7% | -0.2% | -17.2%
Cc1ccc(N/N=C(\C#N)C(N)=S)cc1C | 2.82µM* | u | 0.1% | -14.1%
CCCCC/C=C\C/C=C\C/C=C\C/C=C\CCCCCC(N)=O | -2.4% | 7.3% | x | x
